# Data from ChEMBL document CHEMBL1961873, “Compounds: GSK PKIS; Assays: Nanosyn kinase panel” (2012).
# Tests used:
# [1] = target: Mast/stem cell growth factor receptor Kit (Homo sapiens) (UniProt P10721); details: at 1 µM
# [2] = tested on: Mast/stem cell growth factor receptor Kit (Homo sapiens), P10721 [D816V]; details: at 0.1 µM
# [3] = tested on: Mast/stem cell growth factor receptor Kit (Homo sapiens), P10721 [D816V]; details: at 1 µM
# [4] = tested on: Mast/stem cell growth factor receptor Kit (Homo sapiens), P10721 [T670I]; details: at 0.1 µM
# [5] = tested on: Mast/stem cell growth factor receptor Kit (Homo sapiens), P10721 [T670I]; details: at 1 µM
# [6] = tested on: Mast/stem cell growth factor receptor Kit (Homo sapiens), P10721 [V560G]; details: at 0.1 µM
# [7] = tested on: Mast/stem cell growth factor receptor Kit (Homo sapiens), P10721 [V560G]; details: at 1 µM
# [8] = target: Tyrosine-protein kinase Lck (Homo sapiens) (UniProt P06239); details: at 0.1 µM
# [9] = target: Tyrosine-protein kinase Lck (Homo sapiens) (UniProt P06239); details: at 1 µM
# [10] = target: Leukocyte tyrosine kinase receptor (Homo sapiens) (UniProt P29376); details: at 0.1 µM
# [11] = target: Leukocyte tyrosine kinase receptor (Homo sapiens) (UniProt P29376); details: at 1 µM
# [12] = target: Tyrosine-protein kinase Lyn (Homo sapiens) (UniProt P07948); details: at 0.1 µM
# [13] = target: Tyrosine-protein kinase Lyn (Homo sapiens) (UniProt P07948); details: at 1 µM
# [14] = target: Tyrosine-protein kinase Lyn (Homo sapiens) (UniProt P07948); details: at 0.1 µM; remark: listed apart in the source
# [15] = target: Tyrosine-protein kinase Lyn (Homo sapiens) (UniProt P07948); details: at 1 µM; remark: listed apart in the source
# [16] = target: T1, Tyrosine-protein kinase Mer (Homo sapiens) (UniProt Q12866); details: at 0.1 µM
# T1 sequence (whole entry): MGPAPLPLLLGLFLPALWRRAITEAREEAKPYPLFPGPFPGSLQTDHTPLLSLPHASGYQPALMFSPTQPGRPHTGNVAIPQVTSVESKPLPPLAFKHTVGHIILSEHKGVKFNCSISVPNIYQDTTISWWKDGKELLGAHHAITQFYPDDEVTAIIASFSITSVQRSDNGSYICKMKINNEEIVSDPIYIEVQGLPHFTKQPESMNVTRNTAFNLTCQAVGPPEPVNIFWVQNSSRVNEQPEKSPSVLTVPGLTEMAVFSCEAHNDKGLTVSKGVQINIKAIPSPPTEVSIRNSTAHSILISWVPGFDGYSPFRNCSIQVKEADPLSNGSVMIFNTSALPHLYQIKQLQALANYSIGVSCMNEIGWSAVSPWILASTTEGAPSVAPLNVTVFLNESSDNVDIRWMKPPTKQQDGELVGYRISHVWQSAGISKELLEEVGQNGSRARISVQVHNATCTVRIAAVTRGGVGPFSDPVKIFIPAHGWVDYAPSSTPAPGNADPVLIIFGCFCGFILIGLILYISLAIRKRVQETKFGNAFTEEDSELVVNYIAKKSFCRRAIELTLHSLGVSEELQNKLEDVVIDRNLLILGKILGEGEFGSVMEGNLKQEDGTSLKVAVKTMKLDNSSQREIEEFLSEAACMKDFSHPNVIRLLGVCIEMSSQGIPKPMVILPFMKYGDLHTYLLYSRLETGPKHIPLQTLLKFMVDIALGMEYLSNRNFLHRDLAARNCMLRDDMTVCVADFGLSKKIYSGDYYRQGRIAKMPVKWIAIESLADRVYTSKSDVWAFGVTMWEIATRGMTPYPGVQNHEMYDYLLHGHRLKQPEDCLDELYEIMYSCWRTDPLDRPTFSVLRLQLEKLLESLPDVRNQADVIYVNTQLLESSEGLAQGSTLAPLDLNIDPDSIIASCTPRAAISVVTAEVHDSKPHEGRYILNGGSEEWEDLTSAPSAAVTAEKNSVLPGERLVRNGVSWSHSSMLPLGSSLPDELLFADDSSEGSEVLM
# [17] = target: T1, Tyrosine-protein kinase Mer (Homo sapiens); details: at 1 µM
# [18] = target: Hepatocyte growth factor receptor (Homo sapiens) (UniProt P08581); details: at 0.1 µM
# [19] = target: Hepatocyte growth factor receptor (Homo sapiens) (UniProt P08581); details: at 1 µM
# [20] = target: T2, Muscle, skeletal receptor tyrosine-protein kinase (Homo sapiens) (UniProt O15146); details: at 0.1 µM;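 further: values are mean inhibition of MuSK from the GSK PKIS kinase screening panel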
# T2 sequence (whole entry): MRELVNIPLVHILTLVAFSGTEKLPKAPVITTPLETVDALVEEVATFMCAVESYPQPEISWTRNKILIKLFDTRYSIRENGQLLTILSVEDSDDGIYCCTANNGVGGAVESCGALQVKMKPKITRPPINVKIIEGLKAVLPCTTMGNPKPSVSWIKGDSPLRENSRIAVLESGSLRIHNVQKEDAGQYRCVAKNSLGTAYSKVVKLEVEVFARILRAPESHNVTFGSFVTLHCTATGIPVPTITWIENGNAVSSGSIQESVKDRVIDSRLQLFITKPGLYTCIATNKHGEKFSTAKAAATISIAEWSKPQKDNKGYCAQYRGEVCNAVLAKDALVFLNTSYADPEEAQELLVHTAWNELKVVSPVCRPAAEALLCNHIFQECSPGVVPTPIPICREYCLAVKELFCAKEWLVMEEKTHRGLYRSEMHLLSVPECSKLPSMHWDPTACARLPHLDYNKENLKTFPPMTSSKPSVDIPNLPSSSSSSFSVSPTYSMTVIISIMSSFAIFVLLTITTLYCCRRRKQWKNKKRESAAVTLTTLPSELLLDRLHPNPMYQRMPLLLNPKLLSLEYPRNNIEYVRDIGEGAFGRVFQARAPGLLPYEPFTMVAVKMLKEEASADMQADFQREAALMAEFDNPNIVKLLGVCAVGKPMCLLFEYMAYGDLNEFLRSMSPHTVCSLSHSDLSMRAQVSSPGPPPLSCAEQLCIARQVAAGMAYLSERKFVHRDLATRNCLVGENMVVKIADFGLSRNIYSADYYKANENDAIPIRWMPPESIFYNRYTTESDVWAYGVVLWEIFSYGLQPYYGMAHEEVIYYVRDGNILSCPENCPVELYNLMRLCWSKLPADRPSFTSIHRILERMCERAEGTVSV
# Chain of Hepatocyte growth factor receptor (Homo sapiens) (P08581 whole entry): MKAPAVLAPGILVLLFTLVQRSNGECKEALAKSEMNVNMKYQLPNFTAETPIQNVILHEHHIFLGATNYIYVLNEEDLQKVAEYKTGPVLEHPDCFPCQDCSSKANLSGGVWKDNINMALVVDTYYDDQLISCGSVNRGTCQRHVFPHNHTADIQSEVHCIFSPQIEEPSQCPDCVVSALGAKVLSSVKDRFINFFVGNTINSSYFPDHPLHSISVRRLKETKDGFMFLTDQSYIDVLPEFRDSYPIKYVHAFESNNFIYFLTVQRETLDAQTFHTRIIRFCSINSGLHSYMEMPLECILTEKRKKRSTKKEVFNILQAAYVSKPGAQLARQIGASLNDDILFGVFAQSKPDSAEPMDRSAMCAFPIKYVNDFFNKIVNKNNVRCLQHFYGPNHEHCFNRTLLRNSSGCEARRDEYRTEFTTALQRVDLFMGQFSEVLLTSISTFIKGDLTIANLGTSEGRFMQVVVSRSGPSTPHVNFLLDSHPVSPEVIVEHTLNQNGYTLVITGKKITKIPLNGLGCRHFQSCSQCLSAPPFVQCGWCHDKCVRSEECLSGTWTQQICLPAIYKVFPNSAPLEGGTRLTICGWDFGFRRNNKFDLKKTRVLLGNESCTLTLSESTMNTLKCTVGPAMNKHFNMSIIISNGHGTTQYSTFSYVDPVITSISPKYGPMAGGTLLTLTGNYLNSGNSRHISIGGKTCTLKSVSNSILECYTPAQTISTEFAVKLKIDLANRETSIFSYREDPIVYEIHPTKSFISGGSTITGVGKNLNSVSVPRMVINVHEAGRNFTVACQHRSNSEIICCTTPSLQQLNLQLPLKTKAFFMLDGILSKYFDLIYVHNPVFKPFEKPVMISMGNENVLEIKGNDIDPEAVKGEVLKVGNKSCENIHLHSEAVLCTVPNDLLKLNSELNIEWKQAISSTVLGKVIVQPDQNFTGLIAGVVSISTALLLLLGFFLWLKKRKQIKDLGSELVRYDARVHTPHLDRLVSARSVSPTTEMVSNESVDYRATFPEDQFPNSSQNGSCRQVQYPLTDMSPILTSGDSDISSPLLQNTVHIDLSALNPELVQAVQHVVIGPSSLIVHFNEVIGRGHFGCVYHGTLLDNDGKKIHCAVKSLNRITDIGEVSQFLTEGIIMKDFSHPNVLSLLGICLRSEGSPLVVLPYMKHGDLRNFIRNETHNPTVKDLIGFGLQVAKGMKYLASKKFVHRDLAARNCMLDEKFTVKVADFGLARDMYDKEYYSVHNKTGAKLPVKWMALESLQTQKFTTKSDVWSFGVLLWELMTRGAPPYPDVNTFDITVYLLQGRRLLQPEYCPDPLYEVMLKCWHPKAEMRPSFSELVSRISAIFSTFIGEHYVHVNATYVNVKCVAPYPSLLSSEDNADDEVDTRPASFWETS
# Chain of Leukocyte tyrosine kinase receptor (Homo sapiens) (P29376 whole entry): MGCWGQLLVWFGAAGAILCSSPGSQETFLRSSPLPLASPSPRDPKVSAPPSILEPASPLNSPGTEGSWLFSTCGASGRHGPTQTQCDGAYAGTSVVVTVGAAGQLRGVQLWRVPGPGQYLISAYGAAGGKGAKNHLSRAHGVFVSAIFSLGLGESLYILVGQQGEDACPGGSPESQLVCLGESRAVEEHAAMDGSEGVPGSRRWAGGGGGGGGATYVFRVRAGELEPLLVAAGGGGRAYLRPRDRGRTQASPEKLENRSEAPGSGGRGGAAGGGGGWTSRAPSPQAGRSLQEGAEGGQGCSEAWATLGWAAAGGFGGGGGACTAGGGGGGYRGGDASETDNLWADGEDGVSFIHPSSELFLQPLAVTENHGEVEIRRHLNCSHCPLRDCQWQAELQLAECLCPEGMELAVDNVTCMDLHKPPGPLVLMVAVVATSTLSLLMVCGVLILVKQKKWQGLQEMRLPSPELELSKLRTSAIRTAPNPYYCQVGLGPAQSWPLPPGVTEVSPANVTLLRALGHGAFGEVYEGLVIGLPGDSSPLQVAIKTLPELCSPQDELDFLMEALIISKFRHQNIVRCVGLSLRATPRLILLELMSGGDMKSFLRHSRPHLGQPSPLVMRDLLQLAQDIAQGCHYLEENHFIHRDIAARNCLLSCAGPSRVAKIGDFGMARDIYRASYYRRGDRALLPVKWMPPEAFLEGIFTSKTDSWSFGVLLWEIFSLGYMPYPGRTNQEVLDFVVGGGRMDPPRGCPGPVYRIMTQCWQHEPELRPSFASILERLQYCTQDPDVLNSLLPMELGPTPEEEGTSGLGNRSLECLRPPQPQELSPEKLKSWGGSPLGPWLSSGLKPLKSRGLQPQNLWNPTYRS
# Chain of Mast/stem cell growth factor receptor Kit (Homo sapiens), P10721 [T670I] (P10721 whole entry T670I): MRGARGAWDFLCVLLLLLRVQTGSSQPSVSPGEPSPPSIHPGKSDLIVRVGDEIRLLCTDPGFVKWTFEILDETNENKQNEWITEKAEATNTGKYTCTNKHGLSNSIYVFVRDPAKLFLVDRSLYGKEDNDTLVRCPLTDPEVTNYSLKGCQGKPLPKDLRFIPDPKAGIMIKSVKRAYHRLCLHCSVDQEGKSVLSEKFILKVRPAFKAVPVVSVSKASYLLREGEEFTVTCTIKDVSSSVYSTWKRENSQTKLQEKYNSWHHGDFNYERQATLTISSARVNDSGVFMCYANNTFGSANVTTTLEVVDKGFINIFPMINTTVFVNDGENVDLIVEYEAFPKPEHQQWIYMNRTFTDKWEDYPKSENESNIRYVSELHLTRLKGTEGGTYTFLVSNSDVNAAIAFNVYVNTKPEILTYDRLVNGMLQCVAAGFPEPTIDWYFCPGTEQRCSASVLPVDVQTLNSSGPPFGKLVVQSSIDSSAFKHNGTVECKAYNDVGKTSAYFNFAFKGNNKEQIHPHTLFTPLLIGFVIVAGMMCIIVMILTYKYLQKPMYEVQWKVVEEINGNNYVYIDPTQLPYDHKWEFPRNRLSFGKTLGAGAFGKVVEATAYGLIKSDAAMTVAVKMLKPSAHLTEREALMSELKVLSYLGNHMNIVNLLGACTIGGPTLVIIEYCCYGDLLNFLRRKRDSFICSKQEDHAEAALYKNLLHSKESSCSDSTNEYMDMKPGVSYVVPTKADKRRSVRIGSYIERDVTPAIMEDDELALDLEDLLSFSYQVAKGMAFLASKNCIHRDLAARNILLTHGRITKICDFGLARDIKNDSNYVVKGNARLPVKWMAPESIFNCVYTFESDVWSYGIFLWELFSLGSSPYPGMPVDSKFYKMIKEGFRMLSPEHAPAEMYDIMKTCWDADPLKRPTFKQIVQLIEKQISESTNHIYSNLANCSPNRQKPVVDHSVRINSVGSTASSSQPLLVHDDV
# Chain of Mast/stem cell growth factor receptor Kit (Homo sapiens), P10721 [D816V] (P10721 whole entry D816V): as the sequence (P10721 whole entry T670I) above, with I670T, D816V counted along it
# Chain of Mast/stem cell growth factor receptor Kit (Homo sapiens), P10721 [V560G] (P10721 whole entry V560G): as the sequence (P10721 whole entry T670I) above, with V560G, I670T counted along it
# Chain of Tyrosine-protein kinase Lck (Homo sapiens) (P06239 2-509 limits assumed): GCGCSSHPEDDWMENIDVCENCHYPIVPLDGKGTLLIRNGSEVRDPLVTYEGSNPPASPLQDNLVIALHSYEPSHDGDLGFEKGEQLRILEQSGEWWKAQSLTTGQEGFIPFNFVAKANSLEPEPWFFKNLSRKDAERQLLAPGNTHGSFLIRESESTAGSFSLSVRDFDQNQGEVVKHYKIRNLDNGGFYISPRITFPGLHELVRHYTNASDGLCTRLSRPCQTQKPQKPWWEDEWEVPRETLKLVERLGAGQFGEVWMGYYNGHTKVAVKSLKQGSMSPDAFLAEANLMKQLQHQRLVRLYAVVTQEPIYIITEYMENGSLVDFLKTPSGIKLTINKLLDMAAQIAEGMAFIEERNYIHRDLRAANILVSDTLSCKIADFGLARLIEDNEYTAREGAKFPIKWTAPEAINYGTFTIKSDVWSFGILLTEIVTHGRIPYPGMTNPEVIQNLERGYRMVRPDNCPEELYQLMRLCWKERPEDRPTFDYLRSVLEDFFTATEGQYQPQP
# Chain of Tyrosine-protein kinase Lyn (Homo sapiens) (P07948 2-512 limits assumed): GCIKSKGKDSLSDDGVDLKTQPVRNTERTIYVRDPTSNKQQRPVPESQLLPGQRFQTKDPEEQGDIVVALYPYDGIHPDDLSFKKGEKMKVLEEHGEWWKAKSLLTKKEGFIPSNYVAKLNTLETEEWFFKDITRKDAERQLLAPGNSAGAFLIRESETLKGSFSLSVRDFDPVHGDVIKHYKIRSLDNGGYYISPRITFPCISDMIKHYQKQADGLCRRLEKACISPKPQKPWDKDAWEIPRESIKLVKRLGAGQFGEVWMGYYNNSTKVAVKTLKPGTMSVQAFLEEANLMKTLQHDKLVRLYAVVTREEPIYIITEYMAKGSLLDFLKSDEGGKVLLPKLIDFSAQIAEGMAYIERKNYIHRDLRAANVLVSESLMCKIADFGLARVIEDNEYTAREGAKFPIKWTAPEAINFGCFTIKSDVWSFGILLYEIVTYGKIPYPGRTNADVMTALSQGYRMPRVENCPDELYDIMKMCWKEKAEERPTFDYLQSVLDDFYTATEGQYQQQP
# Chain of Mast/stem cell growth factor receptor Kit (Homo sapiens) (P10721 whole entry): as the sequence (P10721 whole entry T670I) above, with I670T counted along it
SMILES,inhibition [1],inhibition [2],inhibition [3],inhibition [4],inhibition [5],inhibition [6],inhibition [7],inhibition [8],inhibition [9],inhibition [10],inhibition [11],inhibition [12],inhibition [13],inhibition [14],inhibition [15],inhibition [16],inhibition [17],inhibition [18],inhibition [19],inhibition [20]
O=C1NC(=O)C(c2ccccc2Cl)=C1Nc1cccc(O)c1,0.62%,2.13%,2.69%,-1.05%,-0.04%,0.38%,1.68%,2.08%,5.21%,0.86%,1.2%,5.68%,3.94%,1.34%,2.65%,1.63%,4.66%,1.79%,-0.4%,3.23%
Nc1nc(-c2ccc3c(c2)C(=Cc2cc(Br)c(O)c(Br)c2)C(=O)N3)cs1,3.41%,0.19%,-1.02%,-2.39%,-1.52%,3.52%,1.96%,-1.54%,4.41%,1.87%,17.4%,0.87%,6.57%,0.59%,4.62%,-0.02%,3.29%,1.02%,4.73%,0.81%
CCn1c(-c2nonc2N)nc2cncc(C(=O)N3CC[C@H](N)C3)c21,6.77%,5.29%,5.73%,3.35%,3.02%,2.5%,-1.61%,,,4.31%,4.61%,8.57%,7.74%,6.42%,5.67%,0.47%,3.48%,5.74%,5.85%,4.23%
COc1cccc(-n2ncc3c(N/N=C/c4cccc(F)c4)ncnc32)c1,14.1%,4.05%,1.87%,2.67%,7.07%,-0.18%,-1.44%,7.82%,40.9%,0.92%,1.7%,13.9%,55.9%,10.2%,50.7%,0.34%,7.16%,7.49%,17.2%,3.52%
CCc1cccc(NC(=O)Nc2ccc(Oc3ccc4nc(NC(=O)OC)[nH]c4c3)cc2)c1,93%,0.55%,0%,58.6%,69.8%,65.6%,74.1%,5.87%,8.47%,1.87%,0.04%,10%,20.8%,7.66%,15.2%,2.96%,3.11%,15.7%,27.4%,16.2%
NC(=O)c1ccc(-c2nc(-c3ccccn3)c(-c3ccc4c(c3)OCO4)[nH]2)cc1,4.68%,7.73%,5.29%,0.05%,,1.28%,6.23%,2.19%,4.07%,3.03%,3.18%,2.23%,2.11%,1.62%,3.18%,1.67%,3.36%,-4.12%,9.28%,2.51%
NC(=O)c1cccc(Nc2nccc(Nc3cccc4[nH]ncc34)n2)c1,91.1%,-2.32%,14.6%,-2.9%,4.51%,5.52%,22.5%,36.7%,81.8%,4.75%,39%,58.5%,91.3%,52.3%,88.9%,-0.28%,8.27%,-1.63%,4.73%,1.07%
